Test results published in PubChem BioAssay AID1159580 (chemical genetic matrix, 2015).
Out of some 5,500 compounds screened, about 2,000 (36%) were called active. Another 18% or so got no clear call; they are omitted. No stated cut-off is given here; in the data, active means normalized growth mostly below about 0.91 (no sharp cut-off); inconclusive means no clear call, values can overlap the other calls; inactive means mostly above about 0.92. The list shows a part of the results.

Assay: chemical genetic growth profiling, strain panel (AID 1159580);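 further: tested at 20 µM; growth read once vehicle control cultures reached saturation at 30 °C; 1 = growth at the plate median or of vehicle wells; lower values mean less growth of the strain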
Conditions: growth OD

Measured: normalized growth

C[C@@H](CO)NC(=O)C1C=C2c3cccc4[nH]cc(c34)C[C@H]2N(C)C1 (some centres not stated)
inactive: S. cerevisiae deletion strains, locus YJR075W, strain HOC1, active compounds read low 1.03 | S. cerevisiae deletion strains, locus YKL009W, strain mrt4, active compounds read low 0.976 | S. cerevisiae deletion strains, locus YKL068W, active compounds read low 0.993 | S. cerevisiae deletion strains, locus YKL085W, strain MDH1 (second series), active compounds read low 0.982 | S. cerevisiae deletion strains, locus YKL085W, strain MDH1, active compounds read low 0.982 | S. cerevisiae deletion strains, locus YKL160W, strain elf1, active compounds read low 1.04 | S. cerevisiae deletion strains, locus YKL190W, strain CNB1, active compounds read low 1.01 | S. cerevisiae deletion strains, locus YKR001C, strain vps1, active compounds read low 0.997 | S. cerevisiae deletion strains, locus YKR026C, strain gcn3, active compounds read low 1.01 | S. cerevisiae deletion strains, locus YKR091W, strain srl3, active compounds read low 1.01 | S. cerevisiae deletion strains, locus YLL001W, strain dnm1, active compounds read low 1.04 | S. cerevisiae deletion strains, locus YLL026W, active compounds read low 1.03 | S. cerevisiae deletion strains, locus YLL041C, strain sdh2, active compounds read low 1.01 | S. cerevisiae deletion strains, locus YLR027C, strain aat2, active compounds read low 1.03 | S. cerevisiae deletion strains, locus YLR039C, strain RIC1, active compounds read low 1.02 | S. cerevisiae deletion strains, locus YLR058C, strain SHM2, active compounds read low 1 | S. cerevisiae deletion strains, locus YLR102C, strain apc9, active compounds read low 0.993 | S. cerevisiae deletion strains, locus YLR113W, strain HOG1, active compounds read low 1.07 | S. cerevisiae deletion strains, locus YLR221C, strain rsa3, active compounds read low 0.97 | S. cerevisiae deletion strains, locus YLR258W, strain gsy2, active compounds read low 1.01 | S. cerevisiae deletion strains, locus YLR262C, strain YPT6 (second series), active compounds read low 1.04 | S. cerevisiae deletion strains, locus YLR262C, strain YPT6, active compounds read low 1.05 | S. cerevisiae deletion strains, locus YLR268W, strain sec22, active compounds read low 1.02 | S. cerevisiae deletion strains, locus YLR320W, strain mms22, active compounds read low 1 | S. cerevisiae deletion strains, locus YLR330W, strain CHS5, active compounds read low 0.994 | S. cerevisiae deletion strains, locus YLR342W, strain FKS1 (second series), active compounds read low 0.973 | S. cerevisiae deletion strains, locus YLR342W, strain FKS1, active compounds read low 1.03 | S. cerevisiae deletion strains, locus YLR357W, strain rsc2, active compounds read low 1 | S. cerevisiae deletion strains, locus YLR370C, strain arc18, active compounds read low 1.02 | S. cerevisiae deletion strains, locus YLR371W, strain rom2, active compounds read low 0.993 | S. cerevisiae deletion strains, locus YLR384C, strain iki3, active compounds read low 0.998 | S. cerevisiae deletion strains, locus YLR418C, strain cdc73, active compounds read low 1.02 | S. cerevisiae deletion strains, locus YML016C, strain PPZ1, active compounds read low 0.991 | S. cerevisiae deletion strains, locus YML032C, strain rad52, active compounds read low 0.981 | S. cerevisiae deletion strains, locus YML120C, strain ndi1, active compounds read low 1.04 | S. cerevisiae deletion strains, locus YML124C, strain tub3, active compounds read low 0.992 | S. cerevisiae deletion strains, locus YMR058W, strain fet3, active compounds read low 1.03 | S. cerevisiae deletion strains, locus YMR078C, strain ctf18, active compounds read low 0.985 | S. cerevisiae deletion strains, locus YMR125W, strain sto1, active compounds read low 1.01 | S. cerevisiae deletion strains, locus YMR129W, active compounds read low 1.01 | S. cerevisiae deletion strains, locus YMR205C, strain PFK2, active compounds read low 1.04 | S. cerevisiae deletion strains, locus YMR223W, strain ubp8, active compounds read low 0.988 | S. cerevisiae deletion strains, locus YMR231W, strain pep5, active compounds read low 1 | S. cerevisiae deletion strains, locus YMR263W, strain SAP30, active compounds read low 1.04 | S. cerevisiae deletion strains, locus YMR307W, strain GAS1, active compounds read low 0.96 | S. cerevisiae deletion strains, locus YNL067W, strain RPL9B, active compounds read low 1.05 | S. cerevisiae deletion strains, locus YNL071W, strain lat1, active compounds read low 1 | S. cerevisiae deletion strains, locus YNL128W, strain TEP1, active compounds read low 1.03 | S. cerevisiae deletion strains, locus YNL153C, strain GIM3, active compounds read low 1.01 | S. cerevisiae deletion strains, locus YNL183C, strain NPR1, active compounds read low 0.994 | S. cerevisiae deletion strains, locus YNL209W, strain ssb2, active compounds read low 1 | S. cerevisiae deletion strains, locus YNL233W, strain BNI4, active compounds read low 1.01 | S. cerevisiae deletion strains, locus YNL248C, strain rpa49, active compounds read low 0.991 | S. cerevisiae deletion strains, locus YNL250W, strain rad50, active compounds read low 1.01 | S. cerevisiae deletion strains, locus YNL271C, strain bni1, active compounds read low 1 | S. cerevisiae deletion strains, locus YNL298W, strain CLA4, active compounds read low 0.992 | S. cerevisiae deletion strains, locus YNL307C, strain MCK1, active compounds read low 0.985 | S. cerevisiae deletion strains, locus YNL322C, strain KRE1 (second series), active compounds read low 1.02 | S. cerevisiae deletion strains, locus YNL322C, strain KRE1, active compounds read low 1.01 | S. cerevisiae deletion strains, locus YNR049C, strain mso1, active compounds read low 1.01 | S. cerevisiae deletion strains, locus YNR052C, strain pop2, active compounds read low 0.984 | S. cerevisiae deletion strains, locus YOL006C, strain TOP1, active compounds read low 1.09 | S. cerevisiae deletion strains, locus YOL012C, strain htz1 0.782 | S. cerevisiae deletion strains, locus YOL147C, strain pex11, active compounds read low 0.996 | S. cerevisiae deletion strains, locus YOR001W, strain rrp6, active compounds read low 1.02 | S. cerevisiae deletion strains, locus YOR061W, strain CKA2, active compounds read low 1 | S. cerevisiae deletion strains, locus YOR069W, strain VPS5, active compounds read low 0.992 | S. cerevisiae deletion strains, locus YOR070C, strain gyp1, active compounds read low 1 | S. cerevisiae deletion strains, locus YOR080W, strain dia2, active compounds read low 1.02 | S. cerevisiae deletion strains, locus YOR083W, strain WHI5, active compounds read low 1.02 | S. cerevisiae deletion strains, locus YOR106W, strain vam3, active compounds read low 1.05 | S. cerevisiae deletion strains, locus YOR136W, strain idh2, active compounds read low 0.988 | S. cerevisiae deletion strains, locus YOR144C, strain elg1, active compounds read low 0.989 | S. cerevisiae deletion strains, locus YOR184W, strain ser1, active compounds read low 1 | S. cerevisiae deletion strains, locus YOR231W, strain MKK1, active compounds read low 1.04 | S. cerevisiae deletion strains, locus YOR265W, strain rbl2, active compounds read low 1.01 | S. cerevisiae deletion strains, locus YOR270C, strain vph1, active compounds read low 1 | S. cerevisiae deletion strains, locus YOR290C, strain snf2, active compounds read low 0.969 | S. cerevisiae deletion strains, locus YOR316C, strain cot1, active compounds read low 0.988 | S. cerevisiae deletion strains, locus YPL051W, strain arl3, active compounds read low 1.01 | S. cerevisiae deletion strains, locus YPL055C, strain LGE1, active compounds read low 1.07 | S. cerevisiae deletion strains, locus YPL078C, strain atp4, active compounds read low 1.06 | S. cerevisiae deletion strains, locus YPL106C, strain sse1, active compounds read low 1.04 | S. cerevisiae deletion strains, locus YPL240C, strain hsp82, active compounds read low 1.01 | S. cerevisiae deletion strains, locus YPL241C, strain CIN2, active compounds read low 1 | S. cerevisiae deletion strains, locus YPL256C, strain CLN2, active compounds read low 1.04 | S. cerevisiae deletion strains, locus YPR119W, strain clb2, active compounds read low 1 | S. cerevisiae deletion strains, locus YPR141C, strain kar3, active compounds read low 0.993 | S. cerevisiae deletion strains, locus YPR163C, strain tif3, active compounds read low 0.994 | S. cerevisiae deletion strains, locus YPR167C, strain met16, active compounds read low 0.995 | S. cerevisiae deletion strains, strain wtn01, active compounds read low 0.999 | S. cerevisiae strains, strain wild type, active compounds read low 1.03
